LGR2 inh: inhibitors of bursicon-induced LGR2 CRE-luciferase signal, primary screen, cell-based, HEK293, CRE-luciferase reporter, bursicon stimulation | actives 0.35% (n = 380,000) | bursicon-stimulated, 4 h | inhibition, % at 9.99 µM | Drosophila bursicon receptor LGR2 (rickets);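 active = drop in luminescence signal, shown as inhibition above about 50% in the replicate tests, limit read from the data, passing the limit was not always enough; inconclusive = probably only some replicates passing the limit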;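 note: agonist challenge used bursicon conditioned medium at about half maximal strength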
CF NFkB inh: inhibitors of PAF-induced NF-kB signaling, primary screen, cell-based, GFP fluorescence, uHTS; KKLEB NF-kB-GFP reporter, GFP fluorescence overnight; inhibition, % at 5 µM; actives 0.86% (n = 360,000);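 active = at least 50% inhibition at 5 µM, scaled per plate between neutral and stimulator controls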;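 note: PAF is a Pseudomonas aeruginosa culture filtrate used as stimulus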
TWEAK-Fn14 inh: inhibitors of TWEAK-Fn14 signaling, primary screen, luciferase reporter cells, uHTS. TWEAK-stimulated Fn14 reporter cells, luciferase luminescence, 8 h. inhibition, % at 10 µM. actives 2% (n = 360,000). AID 1159606, 2016; in the data active = inhibition above about 50%
KKLEB cytotox: cytotoxicity in KKLEB CF airway cells, primary screen, cytotoxicity control for CF NF-kB inhibitor project, cell-based, uHTS, fluorescence assay plates; KKLEB CF airway cells viability, ATPlite luminescence, overnight; active compounds read low; cells stimulated with P. aeruginosa culture filtrate; activity change (cytotoxicity), % at 5 µM; actives 0.36% (n = 360,000);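 active = corrected activity change at or below -50% at 5 µM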
EWS-Fli inh: EWS/Fli-driven NR0B1 reporter inhibitors, primary screen, A673 cells, NR0B1 luciferase, luminescence, MLPCN library. inhibition, % at 12.6 µM. AID 651661, 2012. viability-normalised. actives 0.67% (n = 350,000);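 active = mean inhibition of at least 50% after viability correction, with every replicate also passing that limit; inconclusive = mean reaches 50% but only one of two replicates passes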;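 note: firefly luciferase signal divided by Alamar Blue viability fluorescence both relative to DMSO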
TROY NFkB inh: inhibitors of TROY-driven NF-kB signaling, primary screen, Q293 LMP1-TROYcd cells, NF-kB luciferase, uHTS | Q293 LMP1-TROYcd NF-kB luciferase reporter, 4 h | AID 1347056, 2019 | inhibition, % at 10 µM | actives 0.98% (n = 360,000);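 active = compounds whose plate-normalised and pattern-corrected inhibition of the luciferase reporter signal at the single screening dose is 50% or more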
Large screens that a line does not name were inactive; ! = not confirmed by another sample. A selection: hits, their analogues and other compounds. The true share with any hit is near 2.6%.

CC(C)NC(=O)c1ccc2c3n(nc2c1)-c1ccccc1CO3	TWEAK-Fn14 inh 58
CC(=O)Nc1ccc(C2=NNC(=Nc3cccc(S(=O)(=O)N(C)C)c3)SC2)cc1	TWEAK-Fn14 inh 62 (no result: LGR2 inh, EWS-Fli inh)
O=C(NCCN1C(=O)S/C(=C\c2ccc(Cl)c([N+](=O)[O-])c2)C1=O)C1=COCCO1	TWEAK-Fn14 inh 64, TROY NFkB inh 57
C[C@@H]1CN([C@H](C)CO)C(=O)c2cccc(NS(=O)(=O)c3ccc(Cl)cc3)c2O[C@@H]1CN(C)S(=O)(=O)c1ccccc1	none (no result: CF NFkB inh, TWEAK-Fn14 inh, KKLEB cytotox, TROY NFkB inh)
NC(N)=N/N=C/c1ccc(OCc2ccccc2)c(OCc2ccccc2)c1	KKLEB cytotox -53
COC(=O)c1cscc1S(=O)(=O)Cc1ccccc1	none
COc1cc(NC(=O)CCC(=O)c2cccs2)cc(OC)c1	none
COc1ccccc1CCC(=O)Nc1nc2ccccc2[nH]1	TWEAK-Fn14 inh 50 (no result: LGR2 inh, EWS-Fli inh)
Oc1ccc(/C=N/Nc2nc(-c3cccnc3)nc3ccccc23)c(O)c1	none
COc1cc(/C=C/C(=O)c2ccc(C)cc2)ccc1OCC#N	TWEAK-Fn14 inh 86.6
Cc1onc(-c2ccccc2Cl)c1C(=O)N1CCN(c2cccc(Cl)c2)CC1	EWS-Fli inh 54
CCCCNC(=O)COC(=O)c1c2c(nc3ccccc13)CCC2	none
C[C@H]1CN([C@@H](C)CO)C(=O)c2cccc(NS(=O)(=O)c3cccs3)c2O[C@@H]1CN(C)S(=O)(=O)c1ccc(Cl)cc1	none (no result: CF NFkB inh, TWEAK-Fn14 inh, KKLEB cytotox, TROY NFkB inh)
O=C(c1cccnc1)N1CC[C@@H]2[C@H]1c1cc(-c3ccc(F)cc3)ccc1N[C@@H]2CO	none (no result: CF NFkB inh, TWEAK-Fn14 inh, KKLEB cytotox, TROY NFkB inh)
Cc1cccc(Oc2cc(NC(=O)c3ccccc3)cc([N+](=O)[O-])c2)c1	TWEAK-Fn14 inh 59, TROY NFkB inh 57 (no result: LGR2 inh, EWS-Fli inh)
Cc1cc(CC(C)C)n(-c2nc3ccccc3c(=O)n2OCC(N)=O)n1	TROY NFkB inh 52.8 (no result: LGR2 inh, EWS-Fli inh)
CC[n+]1c(/C=C/c2ccc(N(C)C)cc2)ccc2ccccc21	TWEAK-Fn14 inh 71, TROY NFkB inh 74
N#CC1=C(SCC(=O)Nc2ccc(C(=O)O)cc2)NC(=O)CC1c1ccco1 (stereo unspecified)	TWEAK-Fn14 inh 98
CNc1cc(-c2ccc(OC)c(OC)c2)ncn1	none
COc1cccc(C=C(C(C)=O)C(=O)c2ccccc2)c1	TWEAK-Fn14 inh 51 (no result: CF NFkB inh, KKLEB cytotox)
O=C(Nc1ccc(F)cc1F)c1cc2nc3c(c(C(F)(F)F)n2n1)CCCC3	TWEAK-Fn14 inh 73.1, TROY NFkB inh 67.7 (no result: EWS-Fli inh)
CC(C)C[C@H]1CN(CCCC[C@H]2CNC(=O)C(=O)N2CCC2CCCCC2)C(=O)C(=O)N1CCC1CCCCC1	none (no result: CF NFkB inh, KKLEB cytotox)
Cc1ccccc1CN1C(=O)[C@@H]2Cc3c([nH]c4ccccc34)C(C)(C)N2C1=O	none
CS(=O)(=O)c1ncc(Cl)c(C(=O)Nc2ccc3ccccc3c2)n1	CF NFkB inh 89.1, TWEAK-Fn14 inh 81.8, KKLEB cytotox -99.6, EWS-Fli inh 84.2, TROY NFkB inh 64.9 (no result: LGR2 inh)
O=C(Nc1nc2ccccc2[nH]1)c1ccc(OC(F)F)cc1	none
OC[C@@H]1[C@@H](c2ccccc2)C2(CN(Cc3nccs3)C2)N1Cc1cccnc1	none (no result: CF NFkB inh, TWEAK-Fn14 inh, KKLEB cytotox, TROY NFkB inh)
COc1cc(C)c(/C=C(\C#N)C(=O)Nc2cccc(C)c2)cc1C(C)C	TWEAK-Fn14 inh 86, TROY NFkB inh 84
COc1ccc(S(=O)(=O)Nc2ccc3c(c2)CC(=O)N([C@@H](C)CO)C[C@H](C)[C@H](CN(C)S(=O)(=O)c2ccc(Cl)cc2)O3)cc1	none (no result: CF NFkB inh, TWEAK-Fn14 inh, KKLEB cytotox, TROY NFkB inh)
C=CCNC(=O)NC(=O)COC(=O)c1ccccc1Sc1ccc(C(F)(F)F)cc1[N+](=O)[O-]	none
O=C(C1CCCC1)N1C[C@@H]2N[C@H](C1)C2c1ccc(-c2ccccc2F)cc1 (stereo partly specified)	none (no result: CF NFkB inh, TWEAK-Fn14 inh, KKLEB cytotox, TROY NFkB inh)
CC1=C(C)C(=O)C(CCCCC#CCCCC#CCO)=C(C)C1=O	none (no result: LGR2 inh, EWS-Fli inh)
Cn1cc([N+](=O)[O-])c(C(=O)Nc2cc(Oc3ccccc3)cc([N+](=O)[O-])c2)n1	CF NFkB inh 78, EWS-Fli inh 54
Nc1cc2ccncc2c2ccccc12	CF NFkB inh 65, TWEAK-Fn14 inh 83, TROY NFkB inh 57
C[C@H]1CN([C@@H](C)CO)C(=O)c2cc(-c3ccccc3)cnc2O[C@@H]1CN(C)Cc1ccccn1	none (no result: CF NFkB inh, TWEAK-Fn14 inh, KKLEB cytotox, TROY NFkB inh)
CSc1ncc(Cl)c(C(=O)Nc2ccc(NC(C)=O)cc2)n1	none
Oc1ccccc1-c1nc(NC2CCCC2)c2ccccc2n1	TROY NFkB inh 60.5
COc1ccc(NC(=O)CCC(=O)c2cccs2)c(OC)c1	TWEAK-Fn14 inh 57 (no result: LGR2 inh, EWS-Fli inh)
O=C(Nc1ccc2c(c1)OCCO2)C(c1cc2ccccc2o1)N1CCN(c2ccc(C(F)(F)F)cn2)CC1 (stereo unspecified)	TWEAK-Fn14 inh 88, TROY NFkB inh 86
C[C@@H]1CCCCO[C@@H](CN(C)S(=O)(=O)c2cn(C)cn2)[C@H](C)CN([C@@H](C)CO)C(=O)c2cc(NC(=O)Nc3cccc4ccccc34)ccc2O1	none (no result: CF NFkB inh, TWEAK-Fn14 inh, KKLEB cytotox, TROY NFkB inh)
C[C@H]1CN([C@@H](C)CO)C(=O)c2cc(NC(=O)CCN3CCOCC3)ccc2O[C@@H]1CN(C)S(C)(=O)=O	none (no result: CF NFkB inh, TWEAK-Fn14 inh, KKLEB cytotox, TROY NFkB inh)
Cc1ccc(S(=O)(=O)/N=C2\C=C(Nc3cccc(C(=O)O)c3)C(=O)c3ccccc32)cc1	CF NFkB inh 98, TWEAK-Fn14 inh 94
COc1cccc(-c2ccc3c(c2)O[C@@H](CN(C)C(C)=O)[C@@H](C)CN([C@H](C)CO)S3(=O)=O)c1	none (no result: CF NFkB inh, TWEAK-Fn14 inh, KKLEB cytotox, TROY NFkB inh)
Cc1cc2oc(=O)cc(-c3ccccc3)c2c(C)c1-c1ccc(O)cc1	TROY NFkB inh 53
COC(=O)c1c(C)[nH]c(C(=O)/C=C/c2ccc(C)cc2)c1C	EWS-Fli inh 91
Cc1cccn2c(=O)c3cc(S(=O)(=O)c4ccccc4)c(=N)n(Cc4ccco4)c3nc12	none
CCN(C(=O)C1CC1)C1CCS(=O)(=O)C1 (stereo unspecified)	TROY NFkB inh 66.5
C[C@H](CO)N1C[C@H](C)[C@@H](CN(C)C(=O)Nc2ccc(C(F)(F)F)cc2)Oc2ccc(N(C)C)cc2CC1=O	none (no result: CF NFkB inh, TWEAK-Fn14 inh, KKLEB cytotox, TROY NFkB inh)
CCC(CO)Oc1cc(NCc2ccccc2)c2ncn(C(C)C)c2c1 (stereo unspecified)	none
CCOC(=O)[C@@H]1[C@H]2COc3cc(OC)ccc3[C@H]2N2C(=O)N(c3ccc(C(F)(F)F)cc3)C(=O)[C@]12C	TWEAK-Fn14 inh 74
